# Assay results taken from ChEMBL document CHEMBL4513216, “Probing the Open Global Health Chemical Diversity Library for Multistage-Active Starting Points for Next-Generation Antimalarials” (ACS Infect Dis, 2020).
# In all, about 69,000 compounds went through this assay and about 8,600 (12%) showed an effect of 50% or more. What follows is part of a selection rich in strong results, with near analogues and random picks from the rest.
# System: Plasmodium berghei
# Assay: Screen against P. berghei liver stage (PbLuc), transformed with Luciferase, at 10uM
# Type: functional, HepG2
# Conditions: tested at 10 uM
row,SMILES,INHIBITION [%]
1,O=C(N[C@@H]1CCC[C@@H](N2CCCC2)[C@@H]1O)c1cc2ccccc2[nH]1,48.4
2,CCn1c(-c2ccccc2)nn(CC(=O)NCCc2c[nH]cn2)c1=O,31.4
3,CN(C)c1ncccc1CNc1cc(N2CCCC2CO)ncn1 (stereo not drawn),26.4
4,CCN(CC)C(=O)[C@@H]1C[C@@H](N)CN1c1nc(N2CCCC2)nc(C)c1C,33.4
5,CN1CCc2c(C#N)c(NCc3ccncc3)n3cnnc3c2C1,10.1
6,Cc1ccc(C(=O)N2Cc3c(CN(C)C)nn(C)c3C2)cc1C,14.6
7,Nc1nc(N2CCCC(COc3ccc(F)cc3)C2)c2nc[nH]c2n1 (stereo not drawn),33.7
8,Fc1cnc(N2CCn3cc(CNc4ccccn4)nc3C2)nc1,47.2
9,Cc1ccc(C2CN(CCCC#N)CCO2)c(C)c1 (stereo not drawn),-3.47
10,COc1cc2c(cc1CN1CCCCC1CN1CCOCC1)CCC2 (stereo not drawn),13.9
11,Cc1cnc(C)c(-c2cccc(-c3ccn(CCN4CCCC4)n3)c2)n1,55.6
12,O=C1NCC2(CCCN(Cc3ccccc3OCCO)C2)O1 (stereo not drawn),44.3
13,CCc1nc(C2CCCN2Cc2nnc(Cc3ccccc3)o2)no1 (stereo not drawn),5.97
14,Cc1c(NCc2cccc(C#N)c2)cccc1S(=O)(=O)NC1CC1,67.5
15,COCCCS(=O)(=O)N1CCN(c2cccc(O)c2)CC1,14.6
16,CN(C)c1cncc(C2CCN(CC(N)=O)CC2)n1,31.6
17,O=C1C[C@H]2[C@@H](CCN2C(=O)Cc2cccs2)N1Cc1ccncc1,37.1
18,Cc1nc2c(c(NCc3cc4ccccc4s3)n1)CCNCC2,46.1
19,NC(=O)CS(=O)(=O)Cc1csc(-c2ccccc2)n1,46.6
20,COc1ccccc1CN1C[C@@H]2COC[C@]2(COCc2ccncc2)C1,60.2
21,Cc1ccc(NC(=O)c2cccc(OCc3nnnn3C)c2)nc1,-1.57
22,CCCn1nc(C)c(CN2CC3(CCOC3)CCC2=O)c1C (stereo not drawn),64.5

row,SMILES,INHIBITION [%]
1,COc1ccccc1C(=O)N1CCN(C(=O)CCn2ccnc2)CC1,-27.4
2,O=S(=O)(c1cc(F)ccc1F)N1CCCC1c1ccncc1 (stereo not drawn),19.3
3,COC(=O)CN1CCN(c2nc3c(s2)c(C)nn3C)C(C)C1=O (stereo not drawn),52.9
4,Cc1nc(NC(=O)OC(C)(C)C)sc1C(N)=O,-0.514
5,CN(Cc1ccc(N(C)C)cc1)C(=O)CSc1ccc(Br)cc1,79.1
6,CN(C)CC(=O)NC1CC(C)(C)Cc2nc(C(C)(C)C)ncc21 (stereo not drawn),43.6
7,CC(C)[C@H]1CN(Cc2ccccc2C#N)C[C@@H]1NC(=O)C1CCOCC1,45.9
8,Fc1ccccc1OCCN1CCCCC1Cn1cncn1 (stereo not drawn),-29.1
9,CCc1nc(C2CCCN2Cc2nnc(C3CCC3)o2)no1 (stereo not drawn),41.65
10,O=C(c1ccnnc1)N1C[C@@H]2COC[C@]2(COCC2CC2)C1,46.2
11,CCn1ccnc1CN1CCCN(C(=O)c2cnn(C)c2)CC1,-21.21
12,CN1CCC2(Cc3ccccc3CN(C(=O)CCN)C2)C1 (stereo not drawn),40
13,CN(CC(=O)NCC1CCCO1)Cc1nc2c(s1)CCCC2 (stereo not drawn),57.1
14,Cc1cccc(C2(NC(=O)CCCn3cncn3)CCCC2)c1,57.3
15,Cc1cc(C2CCCN2C(=O)NCc2c(C)cc(C)[nH]c2=O)on1 (stereo not drawn),36.1
16,COc1cc(N2CC[C@@H]3O[C@@H](c4ccnc(C)n4)C[C@H]3C2)ncn1,45.8
17,O=C(C1CC=CC1)N1CC[C@@H](O)[C@H]1Cc1cccnc1,43
18,CCN(Cc1ccccn1)Cc1cc(Cl)ccc1OC,39.1
19,O=C(Nc1cnccn1)[C@H]1CO[C@H]2CCN(c3ncc(F)cn3)C[C@H]2C1,27.3
20,Cc1csc(N2CCN(C(=O)Cc3cccs3)CC2)n1,28.8
21,O=C(c1ccnn1COc1ccc(Cl)cc1)N1CCSCC1,33.4
22,Cn1ccnc1-c1ccc(NC[C@H]2CCc3ccccc3O2)nn1,60

row,SMILES,INHIBITION [%]
1,O=c1c(NCCc2ccc(O)cc2)c(NCc2ccccn2)c1=O,23.7
2,O=C(CC1CCCC1)NCCS(=O)(=O)N1CCN(c2ncccn2)CC1,-73.6
3,Cn1c(=O)c2c(n3ncnc13)NC(=O)CC2c1cccc(F)c1 (stereo not drawn),41.6
4,CCc1[nH]c2c(CNC(=O)C3CCS(=O)(=O)CC3)cc(C)cc2c1C,48.5
5,Cc1ccc(C(=O)NCCn2nc(-n3cncn3)ccc2=O)c(C)c1,16.5
6,c1csc(CN2C[C@H](OCC3CCOCC3)[C@H]3COC[C@H]32)n1,26.5
7,Cc1nc(NCc2nccn2C)cc(C2COCCN2)n1 (stereo not drawn),23.375
8,COC[C@H]1CC[C@@H]2[C@@H](CCN2Cc2ccco2)O1,-6.39
9,CC(=O)N1CC[C@@H]2O[C@@H](COCc3csc(C)n3)CC[C@@H]21,6.6
10,COCCCNC(=O)CN(C)C1CCCN(c2cccnn2)C1 (stereo not drawn),-14.7
11,Cc1cc(CNC(=O)c2cc(NC(=O)C(C)C)ccc2Cl)no1,68.3
12,CC(C)C(Sc1cccs1)C(=O)NCc1cccnc1 (stereo not drawn),18.4
13,O=C(Cc1cccs1)Nc1cnn(C2CCOC2)c1 (stereo not drawn),5.91
14,CO[C@@H]1CO[C@@]2(CCCN(C(=O)C3CC=CC3)C2)C1,53
15,O=C(N1CCCC1)N1CCN(Cc2cccnc2)c2ncccc2C1,31.2
16,Cn1c(CCN2CCN(c3ccc(O)cc3)CC2)nc2ccccc21,61.9
17,O=C(c1cccnc1N1CCOC(c2ccc(Cl)cc2)C1)N1CCCC1 (stereo not drawn),45.1
18,CCN(CC)C(=O)N1CCN(C2=NCC(C)S2)CC1 (stereo not drawn),65.7
19,CCOc1cncc(N2CCN(c3ccccc3O)CC2)n1,39.7
20,CCc1ccc(C2CC(=O)Nc3c2c(=O)[nH]n3C(C)C)cc1 (stereo not drawn),79.7
21,O=C1CCC(C(=O)N2CCOC(Cc3ccccc3Cl)C2)=NN1 (stereo not drawn),71.1
22,CC(C)Cc1noc(CN2CCCN(C(=O)c3cccc(Cl)c3)CC2)n1,68.3

row,SMILES,INHIBITION [%]
1,CCCc1noc(C2CCN(C(=O)CCn3nc(C)cc3C)CC2)n1,36.6
2,CC(C)Nc1nc2c(c(NC3CC3)n1)CN(C(=O)c1ccsc1)CC2,79.2
3,O=C(CCCC(=O)NCc1cccc(Br)c1)NCCN1CCCC1,17.5
4,CC(C)C(=O)Nc1cc(C(C)(C)C)nn1-c1ccccn1,-6.94
5,Cc1cccc(C)c1-c1cc(NCCO)nc2[nH]ccc12,45
6,Cc1ccc(-c2snnc2C(=O)NCCCO)cc1,-19.7
7,Clc1cccc(Cl)c1CN(CCCN1CCOCC1)Cc1cccnc1,19.3
8,Cc1cnn(C2CCN(Cc3ccccc3)C2)c1N (stereo not drawn),56.1
9,CC(=O)NCCCNC(=O)N1CCN(c2cc(F)ccc2F)CC1,-15
10,Cc1nc(C)c(C)c(NCCSCc2[nH]cnc2C)n1,-8.47
11,Cc1nc(-c2ccccc2)n(CC(=O)NC2CCCCC2)n1,37.4
12,CN(C)C(=O)N1CC(C(=O)NCC2CC2)C2(CCOCC2)C1 (stereo not drawn),36.7
13,CC(C)Cc1nc(OCC(=O)O)c(C#N)c2c1CCCC2,43.4
14,CCC(CNC(=O)c1ccccn1)N1CCc2ccccc2C1 (stereo not drawn),40.5
15,Cn1ccc2c(-c3cc(N)nc(N4CCOCC4)n3)ccnc21,18.8
16,O=C(c1ccncc1)N1CCC2(CC1)C(=O)Nc1ccccc12,-16.9
17,Cn1cc(C(=O)OC2CN(c3nc4c(C(F)(F)F)cccc4s3)C2)nn1,-45.6
18,O=C(NC1CCCN(c2ccccc2Cl)C1)c1c[nH]nn1 (stereo not drawn),21.1
19,OC(CNCc1nnc2ccccn12)c1ccc2c(c1)OCCCO2 (stereo not drawn),17
20,CC(C)(C)CN1CCCC(O)(CN2CCc3[nH]ncc3C2)C1=O (stereo not drawn),22.6
21,N#CC1(NC(=O)c2c(F)ccc(OC(F)F)c2F)CCOCC1,-11.7
22,CCn1ccnc1CN1CCN(CC(O)c2ccc(OC)cc2)CC1 (stereo not drawn),0.8

row,SMILES,INHIBITION [%]
1,CCN(Cc1nc(COC)no1)C(=O)CCNC(=O)c1ccccc1F,58.1
2,Cc1cc(=O)[nH]cc1C(=O)N1CCN(C)c2ccccc2C1,42.8
3,COc1ccccc1OCC(=O)N1CCC[C@]2(C[C@@H](OC)CO2)C1,54.7
4,CN(C)S(=O)(=O)N1CCN(C(=O)c2cc(-c3ccc(Br)s3)n[nH]2)CC1,11.2
5,Cc1ccc(C(=O)N2C[C@H](OCc3cccnc3)[C@H]3COC[C@H]32)cn1,25.3
6,O=C(c1cnccn1)N1CCCC(Cc2cccc3ncccc23)C1 (stereo not drawn),70.8
7,O=C(NCCCn1cncn1)c1ccc(-c2ccccc2)[nH]c1=O,-12.9
8,Cn1cc(C2CC(=O)NC23CCN(Cc2nccs2)CC3)cn1 (stereo not drawn),-0.371
9,CCOc1c(OC)cc(C=Cc2ncc(C(=O)NC)s2)cc1OC,52.6
10,O=C(c1ccc(=O)[nH]n1)N1CCCC(O)(CN2CCC(F)(F)CC2)CC1 (stereo not drawn),-18.8
11,CC(C)Cc1noc(C2CCN(C(=O)c3cccs3)CC2)n1,17
12,O=C(NCc1cccnc1-n1cncn1)C1CC2(CCNCC2)CN1 (stereo not drawn),20.2
13,CCn1ccnc1CN1CCN(Cc2ccc(C)o2)[C@@H]2CS(=O)(=O)C[C@@H]21,16.7
14,O=C(Nc1ccccn1)C1CC(=O)N(Cc2ccccn2)C1 (stereo not drawn),-87.6
15,O=C(CC1[C@H]2CN(Cc3ccc(F)cc3)C[C@@H]12)N1CCCC1 (stereo partly drawn),-7.28
16,Cc1nccc(N[C@H]2CN(C(=O)CN3CCOCC3)C[C@@H]2C(C)C)n1,43.6
17,CCCc1nnc(N2CCN(c3ccccc3Cl)CC2)o1,-15.3
18,CC(C)c1cc(CN(C)C(=O)CN2CCCCC2=O)no1,15.4
19,O=C(NCc1ccco1)[C@H]1CC[C@@H]2[C@@H](CCN2C2CCC2)O1,27.6
20,CCOC(=O)N1CCN(c2nc(NC)c3ccccc3n2)CC1,45
